The values below come from PubChem BioAssay.

Activity calls are given as the source filed them.

In one assay the target is Albumin (Bos taurus) (UniProt P02769). The experiment in a line: compounds binding labelled BSA control protein – biochemical, small-molecule microarray, Alexa647 label, 635/667 nm fluorescence, artefact control for SMM control protein annotation, profiling panel (AID 1118).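 Further: score merges 667 nm emission intensity and signal-to-noise per printed compound spot.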 Particulars: BSA-A647 binding, fluorescence 635 nm, higher = more signal.
Albumin (Bos taurus), sequence (P02769 whole entry, looked up): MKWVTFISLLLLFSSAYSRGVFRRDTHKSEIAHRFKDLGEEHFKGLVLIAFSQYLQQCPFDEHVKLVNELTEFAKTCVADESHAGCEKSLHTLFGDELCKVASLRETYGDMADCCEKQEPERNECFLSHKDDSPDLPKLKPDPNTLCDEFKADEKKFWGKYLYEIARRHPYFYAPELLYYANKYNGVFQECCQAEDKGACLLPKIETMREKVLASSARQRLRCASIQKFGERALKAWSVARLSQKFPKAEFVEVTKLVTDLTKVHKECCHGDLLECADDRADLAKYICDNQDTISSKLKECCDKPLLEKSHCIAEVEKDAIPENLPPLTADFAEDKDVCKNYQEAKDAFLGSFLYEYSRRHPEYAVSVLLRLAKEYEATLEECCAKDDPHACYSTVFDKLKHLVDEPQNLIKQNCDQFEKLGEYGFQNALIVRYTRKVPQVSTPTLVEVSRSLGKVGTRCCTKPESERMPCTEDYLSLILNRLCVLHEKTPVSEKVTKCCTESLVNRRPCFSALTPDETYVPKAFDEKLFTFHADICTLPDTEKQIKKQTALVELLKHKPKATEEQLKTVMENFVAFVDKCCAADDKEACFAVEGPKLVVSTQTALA
A short description of assay [1]: probe aXIP binding to arrayed compounds – biochemical, NeuroSMM set, 635/667 nm fluorescence, primary screen (AID 1119).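 Further: probe is the protein aXip251-270 applied at 1 µg/mL to compound-printed slides; binding of probe to printed compounds measured as 667 nm fluorescence plus signal to noise.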 Particulars: small-molecule microarray, higher = more signal, called active from +8 up or from −8 down.
Assay [2] can be described thus: probe aNOTCH3 binding on compound microarray – biochemical, small-molecule microarray, 635/667 nm fluorescence, primary screen (AID 1120).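 Further: probe is a biotin-tagged antibody raised against NOTCH3 rather than NOTCH3 protein; score merges spot fluorescence near 667 nm with spot signal to noise.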 Conditions: higher = more signal.
Assay [3] can be described thus: probe aNOTCH2 binding on compound microarray – biochemical, small-molecule microarray, 635/667 nm fluorescence, primary screen (AID 1121).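 Further: score merges feature fluorescence read at 667 nm with its signal to noise.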 Conditions: higher = more signal.
The target of assay [4] is Carbonic anhydrase 2 (Homo sapiens) (UniProt P00918). The experiment in a line: compounds binding carbonic anhydrase 2 – biochemical, small-molecule microarray, Alexa647-labelled CAII, profiling panel (AID 1122). Conditions: CAII-A647 binding fluorescence, higher = more signal.
A short description of assay [5]: COS7 lysate on small-molecule microarray, probe aHis, 635 nm (AID 1123).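 Further: z-score combines 667nm fluorescence intensity with signal-to-noise per printed compound spot.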 Particulars: COS7 cell lysate, fluorescence, higher = more signal.
Assay [6] can be described thus: probe aLAP1 signal on lysate-treated microarray – cell lysate, small-molecule microarray, COS7 lysate, primary screen (AID 1124).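 Further: lysate comes from COS7 cells expressing LAP1 and is applied at 0.3 µg/mL; score merges spot fluorescence near 667 nm with signal-to-noise over triplicate slides.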 Conditions: probe aLAP1, fluorescence, higher = more signal.
For a further assay, the system named is Sam68 (KHDRBS1). As to the kind of experiment: compounds binding KHDRBS1 protein – biochemical, small-molecule microarray, 635 nm fluorescence, primary screen (AID 1125).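 Further: score merges 667 nm channel intensity with signal to noise over triplicate slides.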 Particulars: higher = more signal.
Assay [7] deals with Chordin-like protein 2 (CHRDL2). The experiment in a line: compounds binding chordin-like 2 – biochemical, small-molecule microarray, 635 nm fluorescence, primary screen (AID 1126).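 Further: printed compound slides probed with Chrdl2 protein at 4 µg/mL for 1 h at 4 C; score merges 667 nm emission intensity with signal to noise over three replicate slides.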 Particulars: fluorescence 635 nm, higher = more signal.
In assay [8] the target is Concanavalin-A (Canavalia ensiformis) (UniProt P02866). As to the kind of experiment: compounds binding concanavalin A lectin – biochemical, small-molecule microarray, Alexa647 label, 635 nm, artefact control for SMM control protein annotation, primary screen (AID 1127).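 Further: z combines 667 nm emission intensity with signal-to-noise across three replicate slides.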 Conditions: ConA-A647 binding fluorescence, higher = more signal.
Concanavalin-A (Canavalia ensiformis), sequence (P02866 whole entry, looked up): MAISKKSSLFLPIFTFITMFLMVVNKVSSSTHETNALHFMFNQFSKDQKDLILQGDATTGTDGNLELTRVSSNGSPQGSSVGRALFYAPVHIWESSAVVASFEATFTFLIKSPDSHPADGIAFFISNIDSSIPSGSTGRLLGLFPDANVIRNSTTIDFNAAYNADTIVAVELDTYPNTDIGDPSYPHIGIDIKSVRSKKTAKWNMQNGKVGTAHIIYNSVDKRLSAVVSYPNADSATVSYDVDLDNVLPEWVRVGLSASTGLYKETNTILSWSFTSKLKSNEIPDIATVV
Assay [9] can be described thus: compounds binding Alexa647 anti-His antibody – biochemical, small-molecule microarray, 635 nm fluorescence, artefact control for SMM control protein annotation, primary screen (AID 1128).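 Further: score merges feature fluorescence with signal-to-noise for each printed compound spot.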 Particulars: higher = more signal.
Assay [10] deals with Human papillomavirus type 1a E7 protein (residues 1-88). The experiment in a line: HPV1a E7 small-molecule binders, primary screen, biochemical, small-molecule microarray, residues 1-88, 635 nm (AID 1129). Conditions: small-molecule microarray binding, fluorescence 635 nm; higher = more signal.
In assay [11] the target is Focal adhesion kinase 1 (Homo sapiens) (UniProt Q05397). As to the kind of experiment: PTK2 protein binding on printed compound slides – biochemical, small-molecule microarray, 635/667 nm fluorescence, BSA, DTT, primary screen (AID 1130).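 Further: composite of spot emission at 667 nm and signal to noise over triplicate slides.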 Conditions: 635 nm fluorescence, higher = more signal.
Focal adhesion kinase 1 (Homo sapiens), sequence (Q05397 whole entry, looked up): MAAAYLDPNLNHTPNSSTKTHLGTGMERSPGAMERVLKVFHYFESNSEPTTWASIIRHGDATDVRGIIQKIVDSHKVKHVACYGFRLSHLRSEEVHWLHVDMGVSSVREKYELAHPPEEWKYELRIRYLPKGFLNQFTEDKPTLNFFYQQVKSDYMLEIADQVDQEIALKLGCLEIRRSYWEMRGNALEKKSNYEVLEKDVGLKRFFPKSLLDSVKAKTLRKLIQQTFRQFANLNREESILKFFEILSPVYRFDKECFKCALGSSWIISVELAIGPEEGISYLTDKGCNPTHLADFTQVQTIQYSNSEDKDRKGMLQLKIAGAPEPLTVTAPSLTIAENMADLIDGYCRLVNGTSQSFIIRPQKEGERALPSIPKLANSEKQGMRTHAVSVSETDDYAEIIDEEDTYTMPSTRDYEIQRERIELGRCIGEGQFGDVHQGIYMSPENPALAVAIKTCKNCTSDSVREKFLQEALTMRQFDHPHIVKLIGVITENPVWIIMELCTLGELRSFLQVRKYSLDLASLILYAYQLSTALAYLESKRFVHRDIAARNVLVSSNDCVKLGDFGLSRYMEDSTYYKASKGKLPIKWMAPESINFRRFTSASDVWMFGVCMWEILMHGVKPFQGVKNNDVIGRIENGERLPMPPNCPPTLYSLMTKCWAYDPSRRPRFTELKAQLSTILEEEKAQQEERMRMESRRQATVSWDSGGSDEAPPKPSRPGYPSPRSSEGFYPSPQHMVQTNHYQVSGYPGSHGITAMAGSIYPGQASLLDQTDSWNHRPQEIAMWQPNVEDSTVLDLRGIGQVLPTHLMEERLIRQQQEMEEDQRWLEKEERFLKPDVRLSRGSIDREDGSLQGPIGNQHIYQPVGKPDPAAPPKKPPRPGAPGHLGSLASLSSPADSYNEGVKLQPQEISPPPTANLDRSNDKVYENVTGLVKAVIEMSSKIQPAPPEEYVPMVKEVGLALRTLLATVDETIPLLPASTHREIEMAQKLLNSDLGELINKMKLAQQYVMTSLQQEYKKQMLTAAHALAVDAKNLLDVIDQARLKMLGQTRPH
For assay [12], the system named is Fibrinogen (Alexa647-labelled). The experiment in a line: Alexa647-fibrinogen binding to printed small molecules – biochemical, small-molecule microarray, 635/667 nm fluorescence, artefact control for SMM control-protein annotation, profiling panel (AID 1131).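 Further: z-score merges 667 nm fluorescence with per-spot signal-to-noise over triplicate slides.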 Conditions: fibrinogen-A647 binding fluorescence, higher = more signal.
Assay [13] has as its target Follistatin (Homo sapiens) (UniProt P19883). As to the kind of experiment: FST protein binding to printed compounds – biochemical, small-molecule microarray, 635/667 nm fluorescence, primary screen (AID 1132). Conditions: 635 nm fluorescence, higher = more signal.
In assay [14] the target is Fibroblast growth factor 2 (Homo sapiens) (UniProt P09038). The experiment in a line: basic fibroblast growth factor binding to printed compounds – biochemical, small-molecule microarray, 635/667 nm fluorescence, primary screen (AID 1133). Particulars: FGF2, fluorescence 635/667, higher = more signal.
Fibroblast growth factor 2 (Homo sapiens), sequence (P09038 whole entry, looked up): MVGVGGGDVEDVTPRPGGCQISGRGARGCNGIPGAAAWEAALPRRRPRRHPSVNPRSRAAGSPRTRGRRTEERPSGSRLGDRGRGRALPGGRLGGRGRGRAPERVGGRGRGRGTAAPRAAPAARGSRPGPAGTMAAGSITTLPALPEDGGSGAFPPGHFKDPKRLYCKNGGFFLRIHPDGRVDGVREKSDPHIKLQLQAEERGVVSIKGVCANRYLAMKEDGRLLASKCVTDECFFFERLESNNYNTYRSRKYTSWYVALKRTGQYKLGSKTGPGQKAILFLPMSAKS
The nature of assay [15]: JC-1 mitochondrial potential readout, lung cancer cells – cell-based, A549, JC-1 fluorescence, basal, 24 h, 100 nL, profiling panel (AID 1138).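 Further: A549 lung adenocarcinoma cells under basal conditions with no added stimulus; test concentration not given here.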 Conditions: higher = more signal.
A further assay concerns Lefty1. The experiment in a line: Lefty1 protein binding to printed compounds – biochemical, small-molecule microarray, 635/667 nm fluorescence, primary screen (AID 1139). Conditions: fluorescence 635/667, higher = more signal.
The test system of assay [16] is wheat germ agglutinin (Triticum aestivum), Alexa647-labelled. The experiment in a line: Alexa647-WGA lectin binding to printed small molecules – biochemical, small-molecule microarray, 635/667 nm fluorescence, artefact control for SMM control-protein annotation, profiling panel (AID 1140).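 Further: score merges 667 nm feature emission with signal to noise over triplicate slides.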 Conditions: WGA-A647 binding, 635 nm fluorescence, higher = more signal.
Assay [17] deals with Luciferin 4-monooxygenase (Photinus pyralis) (UniProt P08659). The experiment in a line: inhibition of purified Photinus pyralis luciferase – biochemical, luminescence, purified enzyme, 2006 set, primary screen (AID 1141).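 Further: cell-free assay with purified firefly luciferase at 100 ng per well in PBS; test concentration not given here.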 Conditions: purified firefly luciferase, SteadyGlo luminescence, 30 min; higher = more signal, called active from +8 up or from −8 down.
Luciferin 4-monooxygenase (Photinus pyralis), sequence (P08659 whole entry, looked up): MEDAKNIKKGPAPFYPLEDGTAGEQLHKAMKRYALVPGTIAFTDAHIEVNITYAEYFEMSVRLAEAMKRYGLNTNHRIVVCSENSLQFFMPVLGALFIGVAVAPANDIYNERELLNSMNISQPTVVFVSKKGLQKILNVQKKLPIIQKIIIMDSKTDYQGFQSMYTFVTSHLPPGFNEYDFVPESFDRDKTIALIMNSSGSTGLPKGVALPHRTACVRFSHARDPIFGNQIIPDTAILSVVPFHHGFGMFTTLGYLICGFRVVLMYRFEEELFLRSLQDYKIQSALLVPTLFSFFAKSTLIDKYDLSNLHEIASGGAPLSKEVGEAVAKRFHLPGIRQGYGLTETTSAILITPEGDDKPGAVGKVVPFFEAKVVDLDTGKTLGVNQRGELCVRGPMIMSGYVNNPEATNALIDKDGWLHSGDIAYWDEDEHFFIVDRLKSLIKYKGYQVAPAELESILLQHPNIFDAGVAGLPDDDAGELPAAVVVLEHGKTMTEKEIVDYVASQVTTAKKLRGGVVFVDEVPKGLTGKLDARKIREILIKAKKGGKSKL

Follistatin (Homo sapiens), sequence (P19883 whole entry, looked up): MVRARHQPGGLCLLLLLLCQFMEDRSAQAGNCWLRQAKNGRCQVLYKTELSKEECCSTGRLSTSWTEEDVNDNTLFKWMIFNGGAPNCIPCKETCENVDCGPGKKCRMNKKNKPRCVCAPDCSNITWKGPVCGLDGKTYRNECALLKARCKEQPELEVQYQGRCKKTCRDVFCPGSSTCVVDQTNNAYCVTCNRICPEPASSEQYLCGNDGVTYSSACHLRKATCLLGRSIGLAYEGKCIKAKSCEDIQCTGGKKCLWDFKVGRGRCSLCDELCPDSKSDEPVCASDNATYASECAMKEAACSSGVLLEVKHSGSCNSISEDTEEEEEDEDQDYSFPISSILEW

With `C=CC[C@]12N=C(c3ccc(OCCCO)cc3)O[C@H]1c1ccccc1N(CCC)C2=O`, the composite z-score was -0.0791 with Albumin (Bos taurus); 0.467 in assay [2]; 0.14 in assay [3]; 0.705 in [4]; 2.85 in [5]; 0.674 in assay [6]. Besides, the composite z-score with Sam68 (KHDRBS1) was determined as 1.29; in [7], 1.2; in [8], 1.09; in assay [9], 2.3; in assay [10] it was 0.917; in [11] it was 0.685. Also, the composite z-score amounted to 0.488 in assay [12]; 1.46 in [13]; 1.35 in assay [14]; 0.613 with Lefty1; 0.954 in assay [16]. Moreover, in assay [1], the composite Z-score is 1.91 (inactive). For the same molecule, the values for the z-score in [15] and in assay [17] were 0.948 and -3.66 (inactive), respectively.
Regarding `CC(C)C(=C=CC[C@H](O)c1cccc(OCCO)c1)C[C@H](O)c1ccccn1`, the composite z-score is 0.481 with Albumin (Bos taurus); -0.0647 in assay [2]; -0.146 in assay [3]; 0.811 in assay [4]; 0.48 in [5]; 0.182 in assay [6]. Further, the composite z-score in the assay on Sam68 (KHDRBS1) is 0.353; in assay [7] it was -0.0719; in assay [8], 0.13; in [9], 0.474; in assay [10] it was 0.534; in assay [11], 0.0358. For the same molecule, the composite z-score in [12] was -1.37; in [13] it was 0.972; in assay [14], 0.236; with Lefty1, 0.788; in [16] it was 0.641. Also, the composite Z-score in assay [1] is -0.128 (inactive). The z-score in [15] was 0.717; in assay [17] it was -0.147 (inactive).
As to `COC(=O)C(CC#Cc1ccc2c(c1)[C@]1(C(=O)N2)[C@H](C(N)=O)[C@H]2C(=O)O[C@H](c3ccccc3)[C@H](c3ccccc3)N2[C@@H]1c1ccccc1OCCO)C(=O)OC`, the composite z-score was 0.398 in the assay with Albumin (Bos taurus); -0.248 in assay [2]; -0.124 in [3]; 0.434 in assay [4]; 2.34 in assay [5]; 0.782 in assay [6]. Also, the composite z-score in the assay on Sam68 (KHDRBS1) was 1.13; in assay [7], -0.0393; in [8] it was 1.12; in [9], 1.25; in [10], 1.22; in assay [11], 0.474. The composite z-score in assay [12] is 0.591; in assay [13], 0.917; in assay [14], 0.535; in the assay on Lefty1, 0.607; in [16], 0.775. Further, the composite Z-score in [1] is -0.363 (inactive). Besides, the z-score is -1.05 in [15] and -0.638 (inactive) in assay [17].
For `COC(=O)[C@@]1(Cc2ccc(OC)cc2)[C@H]2c3cc(C(=O)N(C)C)n(Cc4c(CO)[nH]cc(C)c4=O)c3C[C@H]2CN1C(=O)c1ccccc1`, the composite z-score was found to be 0.302 in the assay with Albumin (Bos taurus); 0.23 in assay [2]; 0.484 in assay [3]; 0.876 in assay [4]; 2.97 in assay [5]; 0.221 in assay [6]. In addition, the composite z-score in the assay with Sam68 (KHDRBS1) is 0.55; in [7], -0.31; in [8], 0.554; in assay [9], 0.566; in [10], 1.18; in assay [11] it was 1.93. Further, the composite z-score in [12] was 0.0557; in assay [13], 0.0689; in assay [14], -0.583; with Lefty1, 0.0267; in assay [16], 0.19. The composite Z-score in assay [1] was 0.0713 (inactive). The z-score is 0.144 in assay [15] and 1.48 (inactive) in assay [17].
With `C=C[C@H](C)[C@@H](OC(=O)Nc1ccc(SC)cc1)c1ccc(OCCO)cc1`, the composite z-score in the assay with Albumin (Bos taurus) was 0.312; in assay [2] it was 0.137; in [3], -0.0008; in assay [4], 0.397; in assay [5], 1.59; in [6] it was 0.471. The composite z-score in the assay with Sam68 (KHDRBS1) amounted to 0.157; in [7], 0.28; in assay [8], 0.272; in assay [9] it was 2.21; in assay [10], 1.14; in assay [11] it was 0.461. Further, the composite z-score in [12] was -1.15; in [13] it was 0.629; in [14], 0.2; in the assay on Lefty1 it was 0.265; in assay [16] it was 0.827. In addition, in assay [1], the composite Z-score is 0.794 (inactive). Further, the z-score in assay [15] is -1.8; in assay [17], -7.41 (inactive).
